Data as given in the supplement of paper PMC6555819.

Experiments:
Assay in all cases: PBM binding z-score (relative to random genomic background probes); higher = stronger binding; sequences stand for … in GC…GCGATTGACAGCGTAGAATGAAGG
[1] = test system: RARb homodimer (NR concentration 270 nM)
Outline: (§1)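 Each nuclear receptor dimer, without ligand, was incubated for 1 h on custom Agilent 4×180K protein-binding microarrays. Binding was detected with antibodies against each partner (one per run), and scanned fluorescence was regression-normalized. The binding z-scores are referenced to random human genomic background probes.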

[2] = test system: RARg:RXRa (NR concentration 270 nM, RXRa partner concentration 90 nM)
Outline: as §1

[3] = test system: RARg homodimer (NR concentration 270 nM)
Outline: as §1

[4] = test system: RXRa DBDmut IVT, anti-RXR (DBD mutation: RXRa K156A/R161A, NR concentration 90 nM)
Outline: as §1

[5] = test system: RXRa homodimer (NR concentration 180 nM)
Outline: as §1

[6] = test system: THRa:RXRa (NR concentration 90 nM, RXRa partner concentration 90 nM)
Outline: as §1

[7] = test system: THRa homodimer (NR concentration 90 nM)
Outline: as §1

[8] = test system: VDR homodimer (NR concentration 270 nM)
Outline: as §1

Sequence	PBM binding z-score [1]	PBM binding z-score [2]	PBM binding z-score [3]	PBM binding z-score [4]	PBM binding z-score [5]	PBM binding z-score [6]	PBM binding z-score [7]	PBM binding z-score [8]
TCGAGTAGGTTACGGGGCCATTCAGGGATGAAGA	1.21	0.957	0.954	0.0548	1.06	2.47	0.44	0.657
AAATGTAGGTTAGGGTCATTCAGAAAGTAGGGAA	3.49	3.99	3.4	2.78	5.29	4.02	3.35	3.92
TCTTATAGATCAATAGAGGTTAAGAAAGTGCGCT	1.22	1.04	0.633	0.906	1.75	2.49	0.125	0.336
CGAACCAGGTCACCAGGACAGTGAAGAGGTTGGA	3.59	5.06	5.35	2.04	4.73	3.94	2.77	1.62
TCGAGTAGGTTACCGGGGCATTCAGGGATGAAGA	1.09	1.01	0.946	-0.0634	0.997	2.25	0.104	-0.232
CGAACTAGGTCACCAGGACAGTGAGGAGGTTGGA	3.41	4.5	5.36	1.05	3.49	3.34	1.7	0.667
CCGAGTAGTTTACGAGGGGGCATTCAGTGCGAAT	1.7	1.92	1.48	2.08	1.37	2.54	0.595	3.37
CGAACTAGGTCCAAGGACAGTGAAAGGCGACGTA	0.38	0.00598	0.386	0.946	0.00981	1.39	0.672	-0.041
CGAACTAGGTCACCAGGAAAGTGAAGAGGTTGGA	3.18	4.45	5.45	1.53	3.53	2.91	1.04	0.43
TGTCAGAGTTCAAAGGTAACGTAAGTATCCACAC	3.41	5.95	5.28	4.83	7.51	3.53	-0.159	5.41
TCGAGTAGGTTACGGGGGCATTCTGGGATGAAGA	2.05	3.25	2.19	1.74	2.52	3.32	1.3	3.52
CCTAGTTGGTCAAGGTCTCACACGCTATAGGTAC	1.32	0.677	1.21	1.08	0.272	0.956	1.03	0.887
CAAACTAGGTCACCAGGACAGTGAAGAGGTTGGA	3.44	4.56	5.51	1.54	3.75	3.77	2	1.03
CGAACTAGGTCACCAGGACCGTGAAGAGGTTGGA	3.25	4.44	5.18	1.08	3.5	2.89	1.07	0.39
TCGAGTAGGTTATGGGGGCATTCAGGGATGAAGA	2.17	2.62	1.29	1.84	2.1	3.99	1.84	2.57
CTCGAAAGGTCGTGCTTAGGTGAGTATACCAAAC	3.07	5.09	3.82	2.24	4.91	4.2	1.11	1.05
